CSC inhib = cancer stem cell viability inhibitors, primary screen, luminescence | cancer stem cell-like cells viability | inhibition, % at 7.5 µM | 300,000 tested, 1.1% active | AID 2717, 2010; in the data active = inhibition above about 75%; tested in HMLE shEcad cells
Beta apoptosis = inhibitors of cytokine-induced beta cell apoptosis, primary screen, luminescence; AID 435005, 2010; INS-1E cytokine-induced death, ATP luminescence, 48 h; percent of positive-control rescue, neutral wells zero; protection from apoptosis, % (no concentration beside the values); 300,000 tested, 0.8% active;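 active = Every replicate reaches about 75%, or at least half do and their mean reaches it too, limit read from the data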;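 note: 0% = cytokine-treated negative control wells and 100% = positive control rescue; higher means more ATP so stronger rescue from cytokine killing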
Calb FLC = C. albicans growth inhibition with fluconazole, primary screen, CaCi-2 strain, Alamar Blue fluorescence; growth inhibition, % (no concentration beside the values); AID 1979, 2009; 300,000 tested, 0.57% active; C. albicans CaCi-2 (fluconazole-resistant clinical isolate) + fluconazole, 48 h;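 active = growth inhibition above about 58% in most replicates, limit read from the data, passing the limit was not always enough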;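 note: all wells also contain fluconazole at 8 µg/ml as a sub-toxic cotreatment; 0% = median of DMSO wells and 100% = median of geldanamycin control wells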
MPTP block = mitochondrial permeability transition pore inhibitors, primary screen, biochemical, isolated mouse mitochondria, absorbance; 360,000 tested, 1.4% active; Ca2+ swelling absorbance, 30 min; inhibition, % at 10 µM;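 active = inhibition of 50% or more, scaled per plate between neutral and stimulator controls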;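 note: 0% = DMSO wells given calcium and 100% = 1 mM EGTA wells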
Mdm2-MdmX inh = inhibitors of human Mdm2-MdmX association, primary screen, cell-based, luminescence, split luciferase, SaOS-2, uHTS; 330,000 tested, 3% active; AID 485346, 2010; inhibition, % at 8 µM; Protein Mdm4 (Homo sapiens) + E3 ubiquitin-protein ligase Mdm2 (Homo sapiens), …; SaOS-2 split-luciferase Mdm2/MdmX complementation;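 active = inhibition of at least 50% at 8 µM in the primary screen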
Mdm2-MdmX conf = Mdm2-MdmX complex disruptors, retested hits, confirmation, luminescence, single concentration; inhibition, % at 8 µM; shares compounds with Mdm2-MdmX inh; Mdm2-MdmX binding, luminescent assay; 10,000 tested, 55% active; in the data active = inhibition above about 40%
FLuc counter = full-length luciferase signal inhibition, confirmation, counter-screen for Mdm2/MdmX interaction inhibitor project, cell-based, single concentration, SaOS-2. shares compounds with Mdm2-MdmX inh. SaOS-2 full-length luciferase counterscreen, luminescence. inhibition, % at 8 µM. 6,200 tested, 77% active;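 active = mean inhibition at 8 µM reaching about 37%, which flags the compound as non-specific, limit read from the data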;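 note: p53-null SaOS-2 cells with luciferase driven by a doxycycline-inducible promoter; compound on cells about two nights before reading with doxycycline added after day one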
Starred values were filed as active, the others as inactive; nt = no result given. In the library only some 4.8% were active in any assay of this set; here they are far more common.

SMILES	CSC inhib	Beta apoptosis	Calb FLC	MPTP block	Mdm2-MdmX inh	Mdm2-MdmX conf	FLuc counter
CC(C)(O)C1C2OC(=O)C1C1(O)CC3OC34C(=O)OC2C14C (configuration not stated)	nt	nt	nt	0	nt	nt	nt
Cc1ccc(C(O)(c2ccc(C)c(C)c2)C2CN3CCC2CC3)cc1C (configuration not stated)	2	16	-5	1	61*	44*	74*
COc1ccc(C[C@H]2NC[C@H](O)[C@H]2OC(C)=O)cc1	79*	51	nt	0	98*	98*	5
O=c1c2ccccc2nc(/C=C/c2ccccc2)n1-c1ccccc1O	90*	3	-10	1	53*	24	nt
Cc1cc(C(=O)OC(C)C(=O)Nc2ccccc2)c(C)n1C1CC1 (configuration not stated)	nt	nt	nt	1	nt	nt	nt
CC(C)(O)[C@H]1O[C@H]2CC[C@@]3(C)[C@@](O)(CC[C@H]4Cc5c([nH]c6ccccc56)[C@@]43C)C2=CC1=O	16	4	nt	nt	62*	50*	77*
CC(C)(C)NC(=S)N1Cc2ccccc2-n2nncc2C1	nt	nt	nt	-1	nt	nt	nt
CCOC(=O)[C@]12Cc3c(cc(OC)c(OC)c3OC)[C@H]1N(C)C(=O)c1ccccc12	nt	nt	nt	0	nt	nt	nt
COc1cc2c3cc1Oc1cc(ccc1O)C[C@@H]1c4c(cc(OC)c(O)c4Oc4ccc(cc4)C[C@H]3N(C)CC2)CCN1C	7	1	-13	5	92*	76*	50*
O=c1[nH]c2ccccc2n1C1CCN(C(c2nnnn2-c2ccc3c(c2)OCCO3)C2CC2)CC1 (configuration not stated)	nt	nt	nt	-1	nt	nt	nt
CCN1CCN(c2ncnc3ccc(Br)cc23)CC1	nt	-8	-1	16	62*	62*	42*
c1cncc(CNCCN2CCNCC2)c1	nt	nt	nt	-1	nt	nt	nt
COC(=O)C1=C(c2cc3ccccc3s2)C[C@@H]2CC[C@H]1N2C(=O)NCc1ccc(C(F)(F)F)cc1	60	-1	13	1	57*	18	nt
CNC(=O)c1cccn(Cc2ccc(C(F)(F)F)cc2)c1=O	12	10	-5	0	56*	26	nt
CCCCn1c(N)c(C(=O)NCCN2CCOCC2)c2nc3ccccc3nc21	14	-2	-2	-1	4	nt	nt
CCOC(=O)[C@]12Cc3cc(OC)ccc3[C@H]1N(C(C)C)C(=O)c1cc(OC)ccc12	nt	nt	nt	0	nt	nt	nt
Nc1c(C(=O)NCCc2ccccc2)c2nc3ccccc3nc2n1CCN1CCOCC1	nt	nt	2	-1	54*	28	nt
COc1cc2c(c(OC)c1OC)-c1ccc(O)cc1[C@@H](NC(C)=O)CC2	4	59	0	-1	63*	65*	107*
COC(=O)C1=C(c2cccc(OCc3ccccc3)c2)C[C@@H]2CC[C@H]1N2C(=O)NC1CCN(Cc2ccccc2)CC1	22	8	nt	0	61*	40*	71*
CCOC(=O)c1cccc(-[n+]2c(-c3ccccc3)cc(-c3ccccc3)cc2-c2ccccc2)c1	19	135*	-5	5	89*	50*	33
Cc1ccccc1-n1c(/C=C/c2ccccn2)nc2ccccc2c1=O	15	-2	1	1	58*	35	67*
C[C@@H]1O[C@@H](O[C@H]2C[C@@H](O)[C@]3(CO)[C@H]4[C@H](O)C[C@]5(C)[C@@H](C6=CC(=O)OC6)CC[C@]5(O)[C@@H]4CC[C@]3(O)C2)[C@H](O)[C@H](O)[C@H]1O	95*	-4	nt	nt	83*	80*	12
CC/C(=C\C=C\[C@@H]1C=C[C@@H]2CCC[C@H]2[C@@H]1C(=O)c1ccc[nH]1)[C@@H]1O[C@@H]([C@@H](C)C(=O)O)CC[C@@H]1C	90*	35	38	nt	84*	74*	37*
CC1CCCC(C)N1/N=C/c1c[nH]c2ccc(Br)cc12 (configuration not stated)	nt	4	4	12	52*	27	nt
COc1cc2c3c(c1OC)Oc1ccc(cc1)C[C@H]1c4c(cc(OC)c(OC)c4Oc4ccc(cc4)C[C@@H]3N(C)CC2)CCN1C	nt	nt	nt	5	100*	74*	35
